An excerpt weighted towards active compounds, which were near 1% of everything screened.
PTHR1 ag: PTHR1 (human) receptor agonism | HEK293 GP2 PTHR1 cells, GloSensor cAMP luminescence, 1 h | Potency, µM (highest dose often 115 µM), most hits filed as activators | 410,000 compounds, 0.075% hits; further: nearly all actives have a fitted effect of over 55% in size
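HEK-293-derived GP2 cells expressing PTHR1 and a GloSensor cAMP reporter, 3,000/well, plated overnight, given luciferin plus IBMX (each 0.5 mM as added) for 1 h at 37 °C, then compound for 1 h at 37 °C. Luminescence was read after 15 min at room temperature.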
gsp agonist: gsp mutant agonism; Potency, µM (series often up to 76.9 µM), usual class: activators; gsp mutant cells, cAMP HTRF, 30 min; AID 624287; 340,000 compounds, 0.13% hits; active means well fitted activation curve with a large enough effect; inconclusive means small, poorly fitted or top-dose-only effect, or another doubt; inactive means no such curve, though single readings can be large or run the other way; cell line not stated here;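 further: phosphodiesterase inhibitor Ro 20-1724 added with compounds to block cAMP breakdown; nearly all actives have a fitted effect of over 60% in size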
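Cells in DMEM/10% FBS with G418 were pretreated with compounds in DMSO plus […] (300 uM stock) for 30 min at 37C. cAMP was measured by HTRF (cAMP-d2 plus anti-cAMP antibody-K) after 30 min at room temperature.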
RXFP1 antag: antagonists of human relaxin receptor RXFP1; HEK293-RXFP1, relaxin-stimulated cAMP HTRF, 30 min; stronger effect = lower value; activity change, negative = inhibition, % at 57.5 µM; 350,000 compounds, 0.59% hits; Q9HBX9;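 active means activity change of -60% or lower, but not beyond a set lower limit; inconclusive means change between -60% and -40%, or beyond the set limit; inactive means change above -40%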
Target sequence (Q9HBX9 whole entry, looked up): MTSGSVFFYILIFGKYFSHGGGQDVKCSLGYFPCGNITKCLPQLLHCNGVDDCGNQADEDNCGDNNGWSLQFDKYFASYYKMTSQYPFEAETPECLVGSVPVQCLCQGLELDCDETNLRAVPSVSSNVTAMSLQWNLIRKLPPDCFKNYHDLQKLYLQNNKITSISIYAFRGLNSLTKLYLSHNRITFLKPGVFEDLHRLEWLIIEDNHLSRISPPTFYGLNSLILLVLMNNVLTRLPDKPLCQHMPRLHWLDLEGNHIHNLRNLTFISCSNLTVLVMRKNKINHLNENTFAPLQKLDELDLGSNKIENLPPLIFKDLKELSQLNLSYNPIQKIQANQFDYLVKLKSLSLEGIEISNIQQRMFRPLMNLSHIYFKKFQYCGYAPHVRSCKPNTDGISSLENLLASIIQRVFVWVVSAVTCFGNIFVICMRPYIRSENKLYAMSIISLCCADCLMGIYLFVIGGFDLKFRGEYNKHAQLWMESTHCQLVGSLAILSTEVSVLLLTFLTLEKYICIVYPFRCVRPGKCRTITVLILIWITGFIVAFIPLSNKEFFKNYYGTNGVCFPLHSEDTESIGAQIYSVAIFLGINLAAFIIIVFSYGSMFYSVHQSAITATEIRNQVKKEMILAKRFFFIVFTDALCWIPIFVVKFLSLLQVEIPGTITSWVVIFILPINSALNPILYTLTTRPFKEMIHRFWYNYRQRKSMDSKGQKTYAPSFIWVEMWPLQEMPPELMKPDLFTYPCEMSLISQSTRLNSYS
RXFP1 agonist: RXFP1 (human) receptor agonism; Q9HBX9; HEK293T-RXFP1 cAMP TR-FRET, 30 min; response scale: percent of porcine relaxin response, buffer zero; Potency, µM (series often up to 57.5 µM), most hits filed as activators; 370,000 compounds, 0.3% hits; AID 2676; further: nearly all actives have a fitted effect of over 60% in size
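HEK293 cells stably expressing RXFP1, treated 30 min at 37C with compounds plus PDE4 inhibitor Ro 20174; cAMP measured by HTRF TR-FRET. Normalized to buffer and 29 nM porcine relaxin; EC50 by Hill fit.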
gsp antagonist: antagonists of gsp mutant (McCune-Albright syndrome) | gsp-mutant cells, cAMP HTRF, 30 min | Potency, µM (titrated, usually from 76.9 µM), most hits filed as inhibitors | AID 624288 | 340,000 compounds, 0.4% hits; calls by dose curve; cell line not stated here;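 further: intracellular cAMP measured with PDE inhibitor Ro 20-1724 present during compound exposure; nearly all actives have a fitted effect of over 65% in size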
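G418-selected cells were plated in DMEM/10% FBS for 16-24 h at 37C, then treated with compounds plus the PDE inhibitor […] (300 uM solution added) for 30 min at 37C. Intracellular cAMP was measured by HTRF after 30 min lysis at room temperature.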
A number is an active result; n = inactive; u = inconclusive; x = no result shown; [ ] = another dose, or the depositor's remark. Unless noted, the call rests on the fitted dose curve; in most records, active means well fitted curve in the direction sought with a large enough effect; inconclusive means small, poorly fitted or top-dose-only effect, or another doubt; inactive means no such curve, though single readings can be large; an effect the other way counts as inactive or inconclusive.

SMILES	PTHR1 ag	gsp agonist	RXFP1 antag	RXFP1 agonist	gsp antagonist
CCOC(=O)N1CCN(C(=O)CSCC(=O)Nc2nc(-c3ccc(Cl)s3)cs2)CC1	n	n	n	n	25µM
COc1ccc(-c2nc3ccc(NS(=O)(=O)c4ccc(C)cc4)cc3o2)cc1	n	x	n	n	x
COc1cc(C2Nc3cccc4cccc(c34)N2)ccc1O	n	n[15.4 µM]	-70.3	n	n
COc1ccc2cccc(CCNC(C)=O)c2c1	x	x	n	x	x
COc1cc2[nH]c(=S)n(CC3CCCO3)c(=O)c2cc1OC (centres undefined)	n	n	-94	n	n
CC1CCN(S(=O)(=O)c2nnc(NC(=O)c3cccc([N+](=O)[O-])c3)s2)CC1	n	n	n	n	u
COc1ccc(C)c2sc(N(Cc3cccnc3)C(=O)C3CCCCC3)nc12	n	x	n	n	x
Cc1ccc(NC(=O)c2nnn(CC(=O)Nc3ccc(C)c(Cl)c3)c2N)c(C)c1	n	x	n	n	x
Cc1ccc(N2CC(NC(=O)C3CC3)CC2=O)cc1C (centres undefined)	n	x	n	n	x
OCCn1c(-c2ccc3c(c2)OCO3)csc1=Nc1ccccc1	n	n	n	n	28µM
CN1/C(=C\C(=O)COc2ccc3c(c2)OCO3)C(C)(C)c2ccccc21	n	n	n	n	40µM
Cc1ccc(-c2csc(/C=C3/SC(C)C(=O)N3CC(=O)Nc3ccccc3F)n2)cc1 (centres undefined)	n	n	-84	x	n
COc1ccc(S(=O)(=O)N(C(=O)c2ccco2)c2cc3sc(=O)oc3c3ccccc23)cc1	n	n	u	n	n
COc1cccc2cc(C(=O)C3=C(O)C(=O)N(Cc4ccco4)C3c3cccnc3)oc12 (centres undefined)	n	10µM	n	25µM	n
CCOC(=O)c1sc(NC(=O)CSc2nc(C)cc(C)n2)c(C#N)c1C	n	n	n	n	n
NC(=O)NS(=O)(=O)c1ccc(Cl)cc1	x	x	n	x	x
CN1/C(=C\C(=O)c2ccco2)C(C)(C)c2ccccc21	n	n	-86	n	35µM
Cc1ccc(NC(=O)c2cnc(SCC(=O)N3CCOCC3)n(C)c2=O)cc1C	n	x	n	n	x
COc1ccc(F)cc1S(=O)(=O)NCC(c1ccco1)S(=O)(=O)c1ccc(F)cc1 (centres undefined)	n	x	n	n	x
CCNC(=O)c1ccc2nc(Cc3ccccc3)oc2c1	n	x	n	n	x
COc1cc(CCC(=O)Nc2ccc(Cl)c(C(F)(F)F)c2)cc(OC)c1OC	n	u	n	n	n
Cc1cc(CN(C)C(=O)c2cc(COc3ccc4ncccc4c3)on2)on1	n	n	n	n	n
COc1cc(CNn2nnnc2N)cc(Br)c1OCc1c(Cl)cccc1Cl	n	n	n	n	40µM
COc1cc(/C=C2/SC(=O)NC2=O)ccc1OCc1ccccc1	n	n	n	n	32µM
COc1ccc(CNC(=O)CSc2nnc(C)c3c(C)n(-c4ccccc4)nc23)c(OC)c1	n	x	n	n	x
SMILES	PTHR1 ag	gsp agonist	RXFP1 antag	RXFP1 agonist	gsp antagonist
Cc1nn(-c2ccccc2)c(C)c1NC(=O)COc1ccc(Br)cc1Cl	n	n[15.4 µM]	u	n	35µM
Cc1cc(NC(=O)CSc2ccc3nnc(-c4cccs4)n3n2)no1	n	11µM	x	n	n
CCc1ccc2nc(N(CCN(C)C)C(=O)c3ccc4ncsc4c3)sc2c1	n	n[15.4 µM]	-68	n	n
CCn1c(SCC(=O)Nc2sccc2C(N)=O)nnc1C1CC1	u	n	n	n	50µM
Cc1cc(C)c(Nc2cc(S(=O)(=O)O)c(N)c3c2C(=O)c2ccccc2C3=O)c(C)c1	n	n	n	n	28µM
CCOCCCNC(=O)c1ccc(-n2c(=S)[nH]c3ccccc3c2=O)cc1	n	n[15.4 µM]	-90	n	n
COc1ccccc1C(c1c(O)cc(C)n(Cc2ccco2)c1=O)N1CCCCC1 (centres undefined)	n	x	n	n	x
O=C(CCn1nnc2ccccc21)Nc1nnc(Cc2ccccc2)s1	n	u	n	n	32µM
Cc1cc(OCC(=O)Nc2ccc3oc(-c4ccncc4)nc3c2)ccc1Cl	n	n	n	n	50µM
COc1cccc(NC(=O)Nc2nc(SC)ns2)c1	n	n	n	n	n
Cc1ccnc(NS(=O)(=O)c2ccc(NC(=O)Cc3ccccc3)cc2)n1	n	n	n	n	n
Cc1cccc(CNC(=O)C2CCN(c3nc4ccc(Cl)cc4[nH]3)CC2)c1	n	x	-72	n	x
COCCCNC(=O)C1CCN(c2nc3ccc(Cl)cc3[nH]2)CC1	n	x	n	n	x
CCn1c(=NC(=O)CS(=O)(=O)c2ccc(C)cc2)sc2cccc(OC)c21	n	n	n	n	35µM
Cc1sc2nc[nH]c(=S)c2c1-c1ccccc1	n	n[15.4 µM]	-91	n	n
CC(NC(=O)Cn1ncc(Cl)c(Cl)c1=O)C12CC3CC(CC(C3)C1)C2 (centres undefined)	n	n	-100	n	u
CN(C)CCNc1ccc2ncn3c4ccc(O)cc4c(=O)c1c23	n	14µM	n	x	u
CCCS(=O)(=O)Nc1cc2c(cc1NCc1ccccc1)n(C)c(=O)n2C	n	x	n	n	x
CC(=O)NC(c1ccc2ccccc2c1)c1ccc2cccnc2c1O (centres undefined)	n	n	-70	n	n
O=C(Nc1cccc(C(=O)N2CCN(c3ccc(Cl)cc3)CC2)c1)c1nsc2ccccc12	n	x	n	n	x
COc1cccc(CN2CC(C(=O)NCc3cccc(Cl)c3)CCC2=O)c1 (centres undefined)	n	u	n	n	n
Cc1noc(NS(=O)(=O)c2ccc(N/C=C\C(=O)c3ccncc3)cc2)c1C	n	20µM	n	u	n
Cc1ccc(NC(=O)Cc2ccc(Cl)c(Cl)c2)cc1S(=O)(=O)N(C)C	n	n	n	n	u
O=C(NCc1cccc(F)c1)c1ccccc1NC(=O)c1nsc2ccccc12	u	x	n	n	x
Cc1cc(Br)c2nc3c(c(C(=O)O)c2c1)CCCCC3	n	n[15.4 µM]	n	2.2µM	n
SMILES	PTHR1 ag	gsp agonist	RXFP1 antag	RXFP1 agonist	gsp antagonist
CCCC(=O)NC(c1ccc(Cl)cc1Cl)c1ccc2cccnc2c1O (centres undefined)	n	n	-62	n	n
O=C(Nc1ccccc1)c1nnsc1S(=O)c1ccc(Cl)cc1 (centres undefined)	n	n	-105	n	n
COc1cc(NS(=O)(=O)c2ccc(NC(=O)c3ccccc3C(=O)O)cc2)nc(OC)n1	n	x	n	n	x
N#CC(C#N)=C1C=CC=CN1/C(=C\c1ccco1)C(=O)c1ccccc1	n	u	-104	n	n
COc1ccc(NC(=O)c2ccc(-c3nc(CSc4ccc(C)cc4)c(C)o3)cc2)cc1Cl	n	x	x	n	x
CCOC(=O)/C=c1/s/c(=C/c2ccc3cc(OC)ccc3c2)c(=O)n1CC(=O)NCc1ccc2c(c1)OCO2	n	n	-79	x	n

Assay outcomes: PubChem, National Center for Advancing Translational Sciences (NCATS)
